Assay outcomes from PubChem.
Hits are enriched below; roughly 0.59% of the tested compounds scored in any of these assays.
RXFP1 antagonist = qHTS Assay for Antagonists of the Relaxin Receptor RXFP1; activity change, negative = inhibition, % at 57.5 µM; AID 1259400, 2018; 350,000 compounds, 0.59% hits; HEK293-RXFP1, relaxin-stimulated cAMP HTRF, 30 min; hits give low values;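 active = activity change of -60% or lower, but not beyond a set lower limit; inconclusive = change between -60% and -40%, or beyond the set limit; inactive = change above -40%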
Target sequence (Q9HBX9 whole entry, looked up): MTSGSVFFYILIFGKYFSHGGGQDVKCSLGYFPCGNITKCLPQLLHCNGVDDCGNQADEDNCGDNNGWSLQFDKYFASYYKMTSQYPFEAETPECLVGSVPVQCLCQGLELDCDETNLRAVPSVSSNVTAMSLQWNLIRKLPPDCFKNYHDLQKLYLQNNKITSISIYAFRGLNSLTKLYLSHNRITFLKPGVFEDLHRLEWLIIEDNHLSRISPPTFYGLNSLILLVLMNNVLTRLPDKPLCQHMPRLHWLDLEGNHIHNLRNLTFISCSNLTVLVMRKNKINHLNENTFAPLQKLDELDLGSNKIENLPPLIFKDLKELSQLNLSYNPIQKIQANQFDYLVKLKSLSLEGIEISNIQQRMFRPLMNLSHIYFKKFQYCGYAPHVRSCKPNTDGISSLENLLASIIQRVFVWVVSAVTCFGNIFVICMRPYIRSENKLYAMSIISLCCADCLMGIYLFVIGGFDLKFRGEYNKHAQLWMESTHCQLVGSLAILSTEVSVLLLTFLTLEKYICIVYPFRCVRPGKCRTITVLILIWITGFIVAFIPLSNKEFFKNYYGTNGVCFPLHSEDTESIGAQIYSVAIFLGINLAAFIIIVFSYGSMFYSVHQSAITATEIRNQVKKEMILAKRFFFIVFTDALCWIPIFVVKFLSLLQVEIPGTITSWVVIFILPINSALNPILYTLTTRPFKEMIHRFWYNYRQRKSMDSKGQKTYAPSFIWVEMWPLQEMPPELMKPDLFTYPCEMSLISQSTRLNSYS
B2AR arrestin = qHTS assay of beta-arrestin-biased ligands of beta2-adrenergic receptor | Beta-2 adrenergic receptor (Homo sapiens), P07550 | beta-arrestin recruitment to beta2AR, cell-based reporter | Potency, µM (highest dose often 46.1 µM), for inactives: top-dose activation, actives largely listed as activators | 330,000 compounds, 0.02% hits | AID 492947, 2010;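 note: potency is the fitted concentration of half-maximal effect; 0% = DMSO controls and full agonism = EC100 isoproterenol or metaproterenol; nearly all actives have a fitted effect of over 65% in size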
BCR signal inh = qHTS Assay to Find Inhibitors of Chronic Active B-Cell Receptor Signaling; 340,000 compounds, 0.05% hits; AID 493014, 2011; Potency, µM (top dose mostly 46.1 µM), inactives show at the top dose activity change, negative = inhibition, actives largely listed as inhibitors; ABC-DLBCL IkBa-CBG/CBR reporter, luminescence ratio, 4 h; active = well fitted inhibition curve with a large enough effect in the signal ratio, with a control signal flat, not every such curve was filed as active; inconclusive = small, poorly fitted or top-dose-only effect, or effect the other way, or a change in a side signal; the % refers to the signal ratio;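 note: potency is the fitted concentration of half-maximal effect; plate controls were basal doxycycline-induced cells for no effect and cells given 10 µM MG132 for full effect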
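Concentration-response series (up to 46 uM) were applied to TMD8 dual-reporter cells for 4 h at 37C with doxycycline. Green/red ratio, after filter-overlap correction, defined %Activity; red signal alone was normalised to basal cells and zero luminescence.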
RXFP1 agonist = qHTS Assay for Agonists of the Relaxin Receptor RXFP1; Relaxin receptor 1 (Homo sapiens), Q9HBX9; HEK293T-RXFP1 cAMP TR-FRET, 30 min; response scale: percent of porcine relaxin response, buffer zero; Potency, µM (series often up to 57.5 µM), without a hit: at the highest dose activation, hits mostly activators; 370,000 compounds, 0.3% hits; note: potency is the fitted concentration of half-maximal effect; nearly all actives have a fitted effect of over 60% in size
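HEK293T cells stably expressing RXFP1 were pretreated with the PDE4 inhibitor Ro 20174, exposed to compounds for 30 min at 37C, lysed, and cAMP was read by TR-FRET. Data normalized to buffer (basal) and 29 nM porcine relaxin (100%).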
The depositor's hits bear a star; ? = inconclusive; . = not tested or not shown. Unless noted, calls come from the whole dose curve; as a rule, active = well fitted activation curve with a large enough effect; inconclusive = small, poorly fitted or top-dose-only effect; inactive = flat fitted curve, though single readings scatter. Unless noted, % is set by controls: 0 for no effect and ±100 for the full control effect.

SMILES	RXFP1 antagonist	B2AR arrestin	BCR signal inh	RXFP1 agonist
CCOc1cc2c(cc1OCC)C(c1c(F)cccc1Cl)CC(=O)N2 (stereo not given)	.	.	.	-2.4%
CCOC(=O)CCS(=O)(=O)c1nc(-c2ccccc2)cc(C(F)(F)F)n1	.	-0.3%	?	0.8%
CN1CCN(CCOC2Cc3ccccc3Sc3ccc(Cl)cc32)CC1 (stereo not given)	-70.1*	-0.2%	?	-0.5%
CC1=C(C(=O)Nc2ccc(Cl)cc2)C(C(C)C)n2nc(SCc3cccc(C)c3)nc2N1 (stereo not given)	.	.	.	18.5%
COc1cccc(CNc2ccc3[nH]c(=O)[nH]c3c2)c1OCc1ccccc1Cl	-74.8*	0.6%	?	-1.2%
Cc1ccc(/C=[N+](\[O-])c2ccc(N(C)C)cc2)c2nsnc12	?	-0.3%	10µM*	-13.7%
CCOc1ncc(F)c(=O)[nH]1	5.6	.	.	.
CCn1c(SCc2ccccc2F)nc(=O)c2c(C(=O)OC)cc(C3CC3)nc21	-102.0*	.	.	-0.1%
Cc1c(NC(=O)c2sc3ccccc3c2Cl)cccc1-c1nc2ccccc2o1	-0.4	.	.	11.2%
Cc1ccc(Cl)cc1N1CCN(C(=O)c2ccc(C)c(-n3c(C)nc4cccnc43)c2)CC1	-64.3*	.	.	-0.7%
Cc1nc2nc(C)c(CCC(=O)N3CCN(c4ccccn4)CC3)c(C)n2n1	22.8	-0.6%	0.0%	4.1%
CCOC(=O)c1cnc2ccc(Cl)cc2c1Nc1ccc(N2CCOCC2)cc1	-11.2	.	.	2.0%
CCC(NC(C)C)C(O)c1ccc(O)c(O)c1 (stereo not given)	.	3.16µM*	-19.3%	?
O=S1(=O)c2ccccc2N(Cc2ccc(Cl)cc2F)c2ccccc21	-19.0	.	.	-0.1%
CCS(=O)(=O)N1CCc2cc(C(=O)Nc3ccc(OC)c(Cl)c3)ccc21	.	.	.	-0.1%
CN(C)Cc1cc2ccccc2c2c1COC2	-27.5	-0.5%	0.4%	2.4%
CCCN1C(=O)S/C(=C/c2ccc(N3CCOCC3)o2)C1=O	-91.9*	5.4%	-0.7%	-5.0%
CC(C)(C)c1csc(NC(=O)c2ccc(Cl)s2)n1	-100.7*	-0.1%	1.0%	-1.3%
Cc1ccc(C)c(N(C(=O)c2snc(C(N)=O)c2N)C(C(=O)NCC2CCCO2)c2ccc(C)o2)c1 (stereo not given)	-86.9*	-0.2%	-11.9%	0.7%
CCOC(=O)C1=C(C)N(C)C(C)=C(C(=O)OCC)C1c1ccc(Cl)cc1	-60.6*	0.6%	?	1.0%
O=C(CCCCCn1c(=S)[nH]c2ccc(N3CCOCC3)cc2c1=O)NCc1ccc2c(c1)OCO2	?	0.0%	-9.0%	?
COc1cccc(C(=O)/C=C/Nc2cc(C)ccc2O)c1	-78.4*	-0.1%	?	3.4%
Cc1c(NS(=O)(=O)c2ccc(C(C)(C)C)cc2)c(=O)n(-c2ccccc2)n1C	4.5	.	.	-0.5%
COc1ccccc1NC(=O)N1c2ccccc2Sc2ccccc21	-8.9	.	.	1.4%
Cc1ccc(C(=O)O)cc1NC(=O)C1=CSCCO1	-110.2*	0.2%	-10.8%	0.1%
SMILES	RXFP1 antagonist	B2AR arrestin	BCR signal inh	RXFP1 agonist
Cn1c(=O)c(C(=O)NNC(=O)c2ccccc2Cl)c(O)c2ccccc21	-66.1*	14.9%	?	2.4%
CCN(c1ccccc1)c1ncnc2c1cnn2-c1ccc(OC)cc1	?	.	?	-0.1%
COc1cccc(CN2CC(C(=O)N(C)Cc3ccc(C)cc3)CCC2=O)c1 (stereo not given)	10.4	0.3%	5.8%	-1.6%
O=C(CSc1nc2c([nH]c3ccccc32)c(=O)n1-c1ccccc1)Nc1ccccc1C(F)(F)F	12.8	.	.	1.6%
CCOC(=O)c1ccc(Nc2nnc(C)c3ccccc23)cc1	11.3	0.4%	?	?
COc1ccc(C(=O)C2CCCN(C3Cc4ccccc4C3)C2)c(OC)c1 (stereo not given)	-64.7*	0.1%	?	0.9%
COc1cccc(NC(=O)CSc2nccn2Cc2ccc3c(c2)OCO3)c1	8.0	.	.	-4.2%
CC(C)Oc1ccccc1C1CC(=O)Nc2cc3c(cc21)OCCO3 (stereo not given)	1.9	-1.0%	?	6.9%
O=C(CSc1nc(-c2ccco2)nc2cc(=O)[nH]n12)Nc1ccccc1F	-9.0	.	.	-0.1%
Cc1nn(CCCC(=O)NCc2ccc(F)cc2)c(=O)c2nccn12	0.0	-0.2%	-14.0%	28.2µM*
COC(=O)c1sc(N2C(=O)C(O)=C(C(=O)c3ccc(C)o3)C2c2cccs2)nc1C (stereo not given)	-20.5	-0.3%	-0.1%	12.6µM*
COc1ccc(CCC(=O)NCc2ccc3c(c2)CCN3C(=O)c2cccc(C)c2)cc1	-96.1*	.	2.7%	1.1%
N#CSCC(=O)O	-20.7	.	.	.
CCc1ccc(N(C(=O)c2snc(C(N)=O)c2N)C(C(=O)NCC2CCCO2)c2cccs2)cc1 (stereo not given)	?	0.0%	-2.1%	-2.3%
Cc1cccc(N2CCN(C(=O)c3cc4ccc5cccnc5c4[nH]3)CC2C)c1 (stereo not given)	-61.5*	.	.	-3.5%
CC1OC(CC(=O)O)CC2=C1C(=O)c1c(O)cccc1C2=O (stereo not given)	-62.8*	.	.	.
CCn1c2ccccc2c2nnc(N3CCN(c4ccc(OC)cc4)CC3)nc21	-4.4	.	.	5.2%
CCn1c(=O)c(CCC(=O)N2CCN(c3ccccn3)CC2)c(C)c2c(C)nn(-c3cccc(C)c3)c21	-103.4*	0.2%	4.3%	0.5%
Cc1ccc(S(=O)(=O)N2CCc3cc(C(=O)Nc4c(F)cccc4F)ccc32)cc1	-1.5	.	.	1.2%
COc1ccc(-c2csc(N(CCCN(C)C)C(=O)c3ccccc3Cl)n2)cc1	-10.0	.	.	.
COc1ccc(C(=O)O)cc1NC(=S)NC(=O)C(c1ccccc1)c1ccccc1	-116.2*	0.4%	-10.8%	3.3%
O=[N+]([O-])c1cccc(N/N=C/c2cccc(O)c2O)c1	-86.8*	0.1%	-5.7%	1.9%
O=S(=O)(Nc1cccc(-c2ccc(N3CCCCCC3)nn2)c1)c1cccc(F)c1	11.3	0.5%	9.9%	2.3%
COC(=O)c1cc(C)nc2c1c(=O)nc(SCc1ccccc1F)n2C1CC1	-1.3	.	.	1.3%
